Results on 40 molecules are retold here after PubChem BioAssay (Tox21).

Inconclusive results are not listed. A number with no mark means an inactive call. Calls follow the shape of the full dose curve.
% is scaled to controls: 0 for no effect and ±100 for the full control effect.

Sequence of Peroxisome proliferator-activated receptor delta (Homo sapiens) (Q03181 whole entry, looked up): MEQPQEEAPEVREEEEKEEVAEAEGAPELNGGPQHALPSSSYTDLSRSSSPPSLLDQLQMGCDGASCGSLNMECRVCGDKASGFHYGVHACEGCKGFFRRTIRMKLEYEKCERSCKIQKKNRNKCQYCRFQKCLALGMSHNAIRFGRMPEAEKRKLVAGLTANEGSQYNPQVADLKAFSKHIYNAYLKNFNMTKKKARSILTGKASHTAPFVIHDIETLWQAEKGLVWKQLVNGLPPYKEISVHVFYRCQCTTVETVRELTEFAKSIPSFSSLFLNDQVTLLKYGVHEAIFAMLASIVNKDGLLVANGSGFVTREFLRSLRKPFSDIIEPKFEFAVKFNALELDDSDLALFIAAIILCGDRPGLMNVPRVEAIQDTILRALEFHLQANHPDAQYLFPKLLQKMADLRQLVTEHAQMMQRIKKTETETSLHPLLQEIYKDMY

This assay deals with Peroxisome proliferator-activated receptor delta (Homo sapiens) (UniProt Q03181). The assay can be described thus: qHTS assay to identify small molecule agonists of the peroxisome proliferator-activated receptor delta (PPARd) signaling pathway (AID 743212). The conditions noted are these: HEK293H PPARd-UAS-bla, beta-lactamase FRET ratio, 17 h; series mostly up to 62.6 µM; activation: at the top concentration. From the text:
U.S. Tox21 Program National Center for Advancing Translational Sciences [NCATS] NIH Chemical Genomics Center [NCGC] U.S. Environmental Protection Agency [EPA] National Institutes of Environmental Health Sciences [NIEHS] National Toxicology Program [NTP] U.S. Food and Drug Administration [FDA] Tox21 Assay Overview: The peroxisome proliferator-activated receptors (PPARs) are lipid-activated transcription factors of the nuclear receptor superfamily with three distinct subtypes namely PPAR alpha, PPAR delta (PPARd) and PPAR gamma. All these subtypes heterodimerizes with Retinoid X receptor (RXR) and have different physiological functions. […] To identify the compounds that activate PPAR-delta signaling, GeneBLAzer PPAR delta UAS-bla HEK293H cell line (Invitrogen, Carlsbad, CA, USA) containing a beta-lactamase reporter gene under the control of an Upstream Activator Sequence (UAS) was used to screen the Tox21 compound library.
Tox21 Assay Protocol Summary: PPARd-bla cells were dispensed at 3000 cells/6uL/well in 1536-well black wall/clear bottom plates using a Multidrop Combi (Thermo Fisher Scientific, Waltham, MA) dispenser. After the assay plates were incubated at 37 C and 5% CO2 for 5 h, 23 nL of compounds dissolved in DMSO, positive controls or DMSO only was transferred to the assay plate by a Pintool station (Kalypsys, San Diego, CA). The assay plates were incubated at 37C for 17 h. After 1 uL of LiveBLAzerTM B/G FRET substrate was added using a Bioraptr Flying Reagent Dispenser (FRD) workstation (Beckman Coulter, Indianapolis, IN, USA), the plates were incubated at room temperature for 2 h, and fluorescence intensity was measured by an Envision plate reader (PerkinElmer, Shelton, CT).
In general terms: qHTS replaces the single test concentration by a dilution series.
For `O=C(O)CCSSCCC(=O)O`, the “activation” value is -0.204% [at 81.1 µM].

With `CC(C)C[C@H](NC(=O)CNC(=O)[C@H](Cc1ccc(O)cc1)NC(=O)[C@H](CO)NC(=O)[C@H](Cc1c[nH]c2ccccc12)NC(=O)[C@H](Cc1cnc[nH]1)NC(=O)[C@@H]1CCC(=O)N1)C(=O)N[C@@H](CCCN=C(N)N)C(=O)N1CCC[C@H]1C(=O)NCC(N)=O` (stereo in doubt), the “activation” value was 6.41%. Take `CCCCC(CC)COCCO` (stereo not given): the “activation” value is -2.89%. `COc1cc(C(=S)N2CCOCC2)cc(OC)c1OC`: the “activation” value was 0.244%. On to `COP(=O)(OC)OC(c1ccc(Cl)cc1)P(=O)(OC)OC` (stereo not given), for which the “activation” value is 0.0404%. For `CCCC(=O)C(C)=O`, the “activation” value was -0.134%. With `C[Si](C)(C)C`, the “activation” value is -0.717%.

As for `CCn1ccc(NS(=O)(=O)c2ccc(N)cc2)nc1=O`, the “activation” value was -10.8%. With `CC1COc2ccccc2N1` (stereo not given) the figure was -1.65%. On to `CC(N)C(=O)OC(C)(C)Cc1ccc(Cl)cc1` (stereo not given), for which the “activation” value was -2.18%. Regarding `O=C(OCC1(COC(=O)c2cccnc2)CCCC(COC(=O)c2cccnc2)(COC(=O)c2cccnc2)C1O)c1cccnc1`, the “activation” value was -0.611%. For the molecule `COc1ccc(Br)c(C)c1`, the “activation” value was 2.63% [at 81.1 µM]. Take `CCCCCCCCOS(=O)(=O)O`: the “activation” value was 4.06%. Take `C[C@H](N)[C@H](O)c1cccc(O)c1`: the “activation” value is 0.126%.

Take `Oc1ccccc1-c1nnco1`: the “activation” value is 0.844%. With `COc1cc2c(cc1OC)[C@@H]1CC(=O)[C@@H](CC(C)C)CN1CC2` the figure was 1.41%; with `O=C(O)Cc1ccc(Cl)cc1Cl`, 0.954%; with `CC(CC=O)CCCC(C)(C)O` (stereo not given), -0.179%. For `CC(C)NCC(O)COc1ccc(COCCOC(C)C)cc1` (stereo not given), the “activation” value is -0.537%. Regarding `COc1ccc(C2CNC(=O)C2)cc1OC1CCCC1` (stereo not given), the “activation” value was -4.01%.

For `CNS(=O)(=O)CCc1ccc2[nH]cc(C3CCN(C)CC3)c2c1`, the “activation” value is 2.53%.

As for `CC(C)(C)c1nnc(NS(=O)(=O)c2ccc(N)cc2)s1`, the “activation” value was 3.27%.

With `CN1CCN(CC(=O)N2c3ccccc3C(=O)Nc3cccnc32)CC1`, the activation is -1.15% [at 5.95 µM]. Consider `CCOC(=O)[C@H](CCc1ccccc1)N[C@@H](C)C(=O)N1C(=O)N(C)C[C@H]1C(=O)O`, for which the “activation” value was 0.441%. As for `OCCN(CCO)c1cccc(Cl)c1`, the “activation” value was 0.0578%. Take `OCCC(F)(F)C(F)(F)C(F)(F)C(F)(F)C(F)(F)C(F)(F)C(F)(F)C(F)(F)F`: the “activation” value was 1.08%. In the case of `CN(C)c1ccc(C=O)cc1`, the “activation” value is -0.0179%.

Take `N[C@@H](COP(=O)(O)O)C(=O)O`: the “activation” value is 0.797% [at 29.1 µM]. `C[C@@H](O)[C@H]1C(=O)N2C(C(=O)O)=C(SCCN=CN)C[C@H]12`: the “activation” value is 3.34%.

Turning to `CC(C)(C)c1cc(CCC(=O)NN)cc(C(C)(C)C)c1O`, the “activation” value is -3.87%. Take `C=C(C)C(=O)OCCOP(=O)(O)OCCOC(=O)C(=C)C`: the “activation” value was -4.22%. Consider `COc1ccc2c(c1)C(=O)N(CCc1ccc(S(=O)(=O)NC(=O)NC3CCCCC3)cc1)C(=O)C2(C)C`, for which the “activation” value is -5.29%.

`O=S(=O)(O)c1ccc2cc(O)c(S(=O)(=O)O)cc2c1`: the “activation” value was 1.96%. In the case of `CC(C)(C)NC(N)=O`, the “activation” value is 0.0158%.

In the case of `CCCCCCN`, the “activation” value is 0.239%. Consider `COCCc1ccc(OCC2CO2)cc1` (stereo not given), for which the “activation” value is 8.92%.

As to `O=C(/N=N/C(=O)OCc1ccccc1)OCc1ccccc1`, the “activation” value was -1.25%.

Take `Cc1cccc2nccnc12`: the “activation” value is 4.05%. Consider `NC(CO)C(=O)NNCc1ccc(O)c(O)c1O` (stereo not given), for which the “activation” value is -3.58%. On to `O=C(O)Cc1cn(-c2ccccc2)nc1-c1ccc(Cl)cc1`, for which the “activation” value is 2.1%.
